Calls of active or inactive are those of the source. Calls follow the shape of the dose curve; as a rule, active = well fitted curve in the direction sought with a large enough effect; inactive = flat fitted curve, though single readings scatter.
Experiment: Quantitative high throughput screen for delayed death inhibitors of the malarial parasite plastid: Hit Validation with 3D7 at 96 hr using Flow Cytometry
Conditions: P. falciparum 3D7 in erythrocytes, SYBR/MitoTracker flow cytometry
Text: The goal of this screen is to discover new antimalarial compounds that act by inhibiting the development of the apicoplast organelle in the malarial parasite Plasmodium falciparum. Some antibiotics, such as azithromycin and tetracycline, are known to interfere with the apicoplast translational machinery, and have a potent antimalarial effect. […] We developed a cell-based quantitative high throughput screen that leverages this "delayed death" phenotype to enrich for compounds that target the apicoplast. To detect small molecules that cause the delayed death phenotype, erythrocytes infected with firefly luciferase-expressing parasites were incubated with compounds for either one or two generations, corresponding to 48 and 96 hours, respectively. Growth inhibition was detected by a decrease in luciferase activity. Compounds that inhibited parasite growth in the second generation at least five-fold more potently than in the first generation were defined as delayed death inducing. These compounds were selected for confirmatory screening using a flow cytometry based assay. This hit validation assay used the 3D7 cell line and measured at 96 hours. NIH Molecular Libraries Probe Production Network [MLPCN] NIH Chemical Genomics Center [NCGC] MLPCN Grant: R21 NS059500 Assay Provider: David Fidock and Eric Ekland, Columbia University
Test compounds were diluted in 20 microliters of complete media (RPMI 1640 with 0.5% w/v Albumax (GIBCO), 24 mM sodium bicarbonate (Sigma) and 10 ug/mL gentamycin (Gibco)) in clear 384-well plates (Greiner). All liquid handling was conducted using a Bio Tek Precision 2000 pipetting system. Twenty microliters of infected erythrocytes, 0.2% parasitemia (for 48 hour time points) or 0.1% parasitemia (for 96 hour time points) were added to the compound dilutions (1% hematocrit, final concentration; 40 microliters, total culture volume). The assay plates were incubated for 48 hours, or 96 hours, at 37 masculine C in a humidified chamber (Billups- Rothenberg, Del Mar, CA, USA), gassed with 5%CO2/5%O2/ 90%N2. After two generations (96hours), 5 microliters of culture were harvested and transferred to a second 384 well plate for fluorescent staining. Samples were stained with 30 microliters of 2 x SYBR Green I (Invitrogen) and 150nM MitoTracker Deep Red (Invitrogen) diluted in 0.9% NaCl, 0.2% dextrose (Baxter) supplemented with 2.5% Fetal Calf Serum (Gibco) (saline/FCS). Mature erythrocytes lack nuclei and mitochondria, therefore only parasitized erythrocytes retain the SYBR Green I and MitoTracker Deep Red. After 30 minutes at 37 masculine C, the stained cells were diluted in an additional 60 microliters of saline/FCS. The samples were harvested directly from the 384 well plate using a Hypercyt High Capacity Flow Platform (Intellicyt) paired with a C6 Flow Cytometer (Accuri). The flow cytometry files were analyzed using FlowJo software (FlowJo).

SMILES | Potency
Cc1sc2nc[nH]c(=O)c2c1-c1ccc(Cl)cc1 | 13.8 µM (active)
COc1ccc(NC(=S)N2CCC(Cc3ccccc3)CC2)cc1OC | 26.6 µM (active)
Cc1ccc(CN2CCC(n3nccc3NC(=O)c3ccccc3C)CC2)o1 | 20.7 µM (active)
COc1ccc(Nc2nnc(-c3ccc(C)cc3)c3ccccc23)cc1C(=O)N1CCCCC1 | 20 µM (active)
CCCc1c(CC)c(=N)c2ccccc2n1C | 0.198 µM (active)
N#Cc1cccc(NC(=O)Cn2c3[n+](c4ccc(C(F)(F)F)cc42)CCCCC3)c1 | 0.96 µM (active)
CC(=O)NC[C@@H]1CN(c2ccc(N3CCOCC3)c(F)c2)C(=O)O1 | 22.2 µM (active)
COc1ccc2c(ccc[n+]2CC(=O)c2ccccc2)c1 | 2.22 µM (active)
CN(C)c1ccc(CN(C(=O)c2ccccc2Br)C2CCS(=O)(=O)C2)cc1 (stereo not given) | 18.2 µM (active)
Cc1c(F)c(N2CCNC(C)C2)cc2c1c(=O)c(C(=O)O)cn2C1CC1 (stereo not given) | 0.651 µM (active)
CN(C)S(=O)(=O)c1cc(NC(=O)C2=COCCO2)ccc1Cl | 15.9 µM (active)
COc1ccc(CNC(=O)C2CCC(CNS(=O)(=O)c3cccc4cccnc34)CC2)cc1 (stereo not given) | 16.5 µM (active)
O=C(Nc1ccccc1N1CCOCC1)c1cccc(S(=O)(=O)N2CCOCC2)c1 | 11 µM (active)
O=C(NCc1cccnc1)c1ccc(NS(=O)(=O)c2ccccc2)cc1 | 21.4 µM (active)
CCCCOc1ccc(N2C(N)=NC(N)=NC23CCCCC3)cc1 | 15.8 µM (active)
CCc1nc(SCC(=O)Nc2ccc(N(C)C)cc2)n[nH]1 | 23.9 µM (active)
COc1cc(C(C)=O)ccc1OCC(O)CN1CCN(c2cc(C)cc(C)c2)CC1 (stereo not given) | 13.9 µM (active)
COc1ccc2cc3cc(C(=O)Nc4ccc5c(c4)OCO5)oc3nc2c1 | 11.9 µM (active)
CC1=Nc2cc(C(=O)N3CCCC3)ccc2Sc2ccc(C)cc21 | 18 µM (active)
CO[C@@H]1[C@@H](OC2OC(C)C(OC3CC(C)(O)C(OC(=O)CC(C)C)C(C)O3)C(N(C)C)C2O)[C@@H](CC=O)C[C@@H](C)C(=O)/C=C\C2O[C@H]2C[C@@H](C)OC(=O)C[C@H]1OC(C)=O (stereo not given in full) | 0.178 µM (active)

SMILES | Potency
COCCNC(=O)c1cccc(OC2CCN(Cc3cccc(SC)c3)CC2)c1 | 5.37 µM (active)
CCCc1cc(=O)oc2cc(OC(C)C(=O)NCc3ccccn3)c(Cl)cc12 (stereo not given) | 3.22 µM (active)
CCC(=O)OC1C(N(C)C)CC(C)O[C@H]1O[C@H]1[C@H](C)[C@@H](O[C@H]2CC(OC)[C@@H](O)C(C)O2)[C@H](C)C(=O)O[C@@H](CC)[C@](C)(O)[C@@H](O)[C@H](C)C(=O)[C@@H](C)C[C@]1(C)O (stereo not given in full) | 11.4 µM (active)
CCOc1ccc(NC(=O)C[n+]2ccc(N(C)C)cc2)cc1 | 0.135 µM (active)
CCCCN(CCCNC(=O)C1CCN(C(=O)c2cc3sccc3n2C)CC1)Cc1ccccc1 | 0.617 µM (active)
COc1ccccc1N1CCN(CCC(=O)Nc2ccc(F)cc2)CC1 | 15.7 µM (active)
c1csc(CNc2ncnc3nc[nH]c23)c1 | 23.4 µM (active)
Clc1ccc(-c2c[n+](Cc3ccc(Cl)cc3Cl)c3n2CCCCC3)cc1 | 0.366 µM (active)
CCOC(=O)c1ccc2c(c1)n(CC)c(/C=C/N(C)c1ccccc1)[n+]2CC | 0.209 µM (active)
O=C(CNC(=O)C1CCCCC1)OC(C(=O)c1ccccc1)c1ccccc1 (stereo not given) | 31.7 µM (active)
CCN(CC)C(=O)COc1coc(CN2CCN(c3cccc(Cl)c3)CC2)cc1=O | 17.2 µM (active)
CCOc1ccc(S(=O)(=O)Nc2cc(S(=O)(=O)N(CC)CC)ccc2N2CCCC2)cc1 | 6.38 µM (active)
CCCCN(CCCNC(=O)c1ccc(CS(=O)(=O)c2ccc(OC)cc2)o1)Cc1ccccc1 | 4.01 µM (active)
COc1cccc(CN2CCN(c3nc4nonc4nc3N3CCCCC3)CC2=O)c1 | 1 µM (active)
CC(C)C(=O)NCCSc1c[nH]c2ccccc12 | 16.6 µM (active)
COc1ccc(C(=O)N2CCN(S(=O)(=O)c3ccc(C)cc3C)CC2)cc1OC | 45.8 µM (active)
Brc1cccc(OCCCCN2CCCCC2)c1 | 22.7 µM (active)
Cc1ccc(S(=O)(=O)Nc2ccc(C(=O)Nc3ccncc3)cc2)cc1 | 13.9 µM (active)
CCOc1ccc(C(=O)Nc2ccc(N3CCN(C)CC3)cc2)cc1 | 16.5 µM (active)
O=C(CSc1ccc(-c2cccnc2)nn1)Nc1ccccc1C(F)(F)F | 4.65 µM (active)

From PubChem BioAssay AID624335 (National Center for Advancing Translational Sciences (NCATS), 2012)
